Compound activity deposited in PubChem BioAssay by National Center for Advancing Translational Sciences (NCATS).
KB-3-1 cytotox: qHTS assay for MDR1-selective chemotherapeutics: Primary screen using the parental adenocarcinoma cell KB-3-1; KB-3-1 viability, CellTiter-Glo ATP luminescence, 72 h; Potency, µM (top dose mostly 46.1 µM), hits mostly cytotoxic; 1.4% of 400,000 active; AID 1347075, 2019; further: nearly all actives have a fitted effect of over 60% in size
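Cytotoxicity in the drug-sensitive parental line KB-3-1 was scored as loss of CellTiter-Glo luminescence following 72 h incubation with compound. Values come from curve fitting of normalized concentration-response data.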
SW480 rerep: A quantitative high throughput screen for small molecules that induce DNA re-replication in SW480 colon adenocarcinoma cells; SW480 DNA re-replication, Hoechst DNA content imaging, 48 h; Potency, µM (titrated, usually from 46.1 µM), hits mostly activators; 1.8% of 340,000 active; further: nearly all actives have a fitted effect of over 55% in size
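Compounds, transferred as 23 nL by pin tool, were incubated with cells for 48 hr; DNA content per nucleus was then quantified by Hoechst staining and fluorescence plate imaging.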
IL1B secr inh: qHTS for Inhibitors of Inflammasome Signaling: IL-1-beta AlphaLISA Primary Screen. AID 743279, 2014. THP-1 LPS/ATP IL-1B secretion, AlphaLISA, 16 h; hits give low values. 4.7% of 360,000 active. activity change, % at 57.5 µM; in the data active means activity change below about -50%; inconclusive means mostly about -30% to -49%
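Secreted IL-1B measured by AlphaLISA bead assay after 16 h compound exposure of THP-1 cells; compounds (final up to 57.5 uM) added 1 h before LPS (250 ng/mL) and ATP (1.25 mM) stimulation; lower signal means less secretion.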
MCF10A rerep: A quantitative high throughput screen for small molecules that induce DNA re-replication in MCF 10a normal breast cells | AID 624296, 2012 | 2.9% of 350,000 active | Potency, µM (top dose mostly 46.1 µM), hits mostly activators | MCF 10A DNA re-replication, Hoechst nuclear intensity, 48 h; further: nearly all actives have a fitted effect of over 50% in size
KB-V1 cytotox: qHTS assay for MDR1-selective chemotherapeutics: Primary screen using the drug-selected MDR subline cells KB-V1; KB-V1 MDR cells viability, CellTiter-Glo, 72 h; Potency, µM (series often up to 46.1 µM), usual class: cytotoxic; 3.4% of 400,000 active; AID 1347076, 2019; further: nearly all actives have a fitted effect of over 60% in size
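Drug-selected KB-V1 cells, grown in DMEM lacking phenol red with 10% FBS, receive compound titrations; after three days at 37 degrees C, surviving cell ATP is quantified by CellTiter-Glo luminescence and responses normalized and curve-fitted.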
Each line names hits and unclear results; the compound was inactive in the other large screens. Shown are actives, neighbours in structure and some others; about 9.9% of the full set was active somewhere. Unless noted, the call rests on the fitted dose curve; in most records, active means well fitted curve in the direction sought with a large enough effect; inconclusive means small, poorly fitted or top-dose-only effect, or another doubt; inactive means no such curve, though single readings can be large; an effect the other way counts as inactive or inconclusive.

C/C=C/c1ccc(OCCOCCOc2cccc3cccnc23)c(OC)c1	MCF10A rerep inconclusive, KB-V1 cytotox inconclusive
CCC(CC)C(=O)N(C)c1c(C)nc2c(OCc3ccccc3C)cccn12	none (no result: SW480 rerep, MCF10A rerep)
CCOc1cc(S(=O)(=O)NCc2ccccc2)ccc1Br	none
c1ccc(CN2CCC(Nc3nc(-c4cccs4)nc4ccccc34)CC2)cc1	IL1B secr inh -64.2, MCF10A rerep inconclusive, KB-V1 cytotox inconclusive
Cc1cc(C)c2c(c1)/C(=c1/sc3n(c1=O)CN(c1ccccc1)CN=3)C(=O)N2	KB-3-1 cytotox inconclusive, KB-V1 cytotox 16µM
CSc1nc(-c2ccccc2)c(C#N)c(=O)n1C	IL1B secr inh inconclusive
COc1ccc(-c2[nH]c(-c3ccc(OC)c(OC)c3)nc2SCC(=O)Nc2ccccc2)cc1	none (no result: SW480 rerep, IL1B secr inh, MCF10A rerep)
COc1cc(Nc2c3ccccc3nc3ccccc23)cc(OC)c1OC	KB-3-1 cytotox inconclusive, SW480 rerep 23µM, IL1B secr inh -95, MCF10A rerep inconclusive, KB-V1 cytotox inconclusive
Cc1ccccc1OCC(=O)OCC(=O)NCC1CCCO1 (centres undefined)	none
CC(C)c1cccc(C(C)C)c1NC(=O)CCl	KB-3-1 cytotox inconclusive, IL1B secr inh -83, KB-V1 cytotox inconclusive
COc1cccc(S(=O)(=O)NCc2ccc(C(=O)N3CCN(Cc4ccccc4)CC3)cc2)c1	KB-3-1 cytotox inconclusive, IL1B secr inh -67.4, KB-V1 cytotox inconclusive
COc1ccccc1NC(=S)NCc1ccc2c(c1)OCO2	MCF10A rerep inconclusive
CCN1CCN(c2ccc(S(=O)(=O)N3CCCCC3)cc2NC(=O)Cc2ccc(OC)cc2)CC1	IL1B secr inh -80, MCF10A rerep inconclusive
Cc1ccc([N+](=O)[O-])cc1S(=O)(=O)n1ccnc1C	none
FC(F)Oc1ccccc1NC(=S)Nc1cccnc1	none
C(=N\Nc1nc2ccccc2s1)/c1ccccn1	KB-3-1 cytotox inconclusive, SW480 rerep inconclusive, IL1B secr inh -94.9, MCF10A rerep inconclusive, KB-V1 cytotox inconclusive
CCCN1C2CCCC1CC(NC(=S)NCCCOCC)C2 (centres undefined)	KB-V1 cytotox 8.2µM
CCN(CC)S(=O)(=O)c1ccc(OC)c(NC(=O)c2sc3ccccc3c2Cl)c1	none (no result: SW480 rerep, IL1B secr inh, MCF10A rerep)
Cc1ccc(NS(=O)(=O)c2c(C)[nH]c(C)c2C(=O)N2CCCCC2)cc1F	none
Cc1cc(C)nc(Sc2nc(Nc3ccccc3)nc(Sc3nc(C)cc(C)n3)n2)n1	KB-3-1 cytotox 21µM, SW480 rerep inconclusive, IL1B secr inh -54, MCF10A rerep inconclusive, KB-V1 cytotox inconclusive
NC(=O)C1CCN(C(=O)Nc2csc3ccccc23)CC1	none
COc1ccc2c(c1)/C(=C\c1cccc(/C=C3/C(=O)Nc4ccc(OC)cc43)n1)C(=O)N2	KB-3-1 cytotox 1.8µM, SW480 rerep 2.9µM, IL1B secr inh -107, MCF10A rerep inconclusive
Cc1ccc(S(=O)(=O)CCc2nc3ccccc3s2)cc1C	none
Cc1cc(=O)[nH]c2sc(C(=O)N3c4ccccc4CC3C)c(N)c12 (centres undefined)	IL1B secr inh -60
Cc1ccc(-n2c(C)cc(/C=N/NC(=O)Cn3c4ccccc4c(=O)c4ccccc43)c2C)cc1	SW480 rerep 11.6µM, MCF10A rerep 14.6µM
COc1ccc(C)cc1S(=O)(=O)n1cnc2ccccc21	KB-3-1 cytotox 5.2µM, SW480 rerep inconclusive, MCF10A rerep inconclusive, KB-V1 cytotox inconclusive
c1ccc2oc(-c3nn4c(Cn5cnc6ccccc65)nnc4s3)cc2c1	none
C/C(=N/NC(=O)c1ccc(C)s1)c1cccc(NC(=O)COc2ccc(Cl)cc2Cl)c1	SW480 rerep inconclusive, MCF10A rerep 9.2µM
Cc1ccc(CN2CCN(CCCn3cnc4c(OCc5ccccc5)ncnc43)CC2)cc1	SW480 rerep inconclusive, IL1B secr inh -53.7
